Sampled rows, rich in hits. Any-hit rate of the full collection: about 19%.
TDP1 cell CPT – growth inhibition of DT40 Tdp1-/-;hTDP1 cells with camptothecin (screen for TDP1 inhibitors); chicken DT40 Tdp1-/-;hTDP1 cells + 20 nM CPT, ATP luminescence, 48 h; Potency, µM (top dose mostly 46.2 µM), for the others: top-dose activity change, negative = growth inhibition, hits mostly inhibitors; hit rate 12% among 420,000; AID 686979; also: potency is read from the fitted curve at half-maximal effect; nearly all actives have a fitted effect of over 55% in size
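Cell growth measured by CellTiter-Glo luminescence after a minimum 48 h, 37 C compound exposure with 20 nM CPT in Tdp1-knockout DT40 cells stably expressing hTDP1, seeded 400/well; qHTS titration format.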
HT1080-NT tox – kills 2HG-producing HT-1080-NT fibrosarcoma cells. HT-1080-NT fibrosarcoma viability, CellTiter-Glo ATP luminescence, 48 h. Potency, µM (highest dose often 46.1 µM), inactives show top-dose activity, negative = less viability, usual class: cytotoxic. hit rate 1.6% among 360,000;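 also: NT is the 2HG producing partner of a matched IDH1 knockdown line; potency is read from the fitted curve at half-maximal effect; 0% = DMSO-treated cells and -100% = media-only wells without cells; nearly all actives have a fitted effect of over 55% in size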
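Compounds were tested in concentration-response format on HT-1080-NT cells for 48 hours at 37 degrees C. Cell viability came from CellTiter-Glo luminescence; curves were classified by r2, response magnitude and activity.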
IL1B secr inh – blocks inflammasome-driven IL-1 beta release. THP-1 LPS/ATP IL-1B secretion, AlphaLISA, 16 h; stronger effect = lower value. activity change, % at 57.5 µM. hit rate 4.7% among 360,000. AID 743279; in the data active = activity change below about -50%; inconclusive = mostly about -30% to -49%
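Secreted IL-1B measured by AlphaLISA bead assay after 16 h compound exposure of THP-1 cells; compounds (final up to 57.5 uM) added 1 h before LPS (250 ng/mL) and ATP (1.25 mM) stimulation; lower signal means less secretion.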
TDP1 cell noCPT – qHTS for Inhibitors of human tyrosyl-DNA phosphodiesterase 1 (TDP1): qHTS in cells in absence of CPT. DT40 Tdp1-/- hTDP1 cells, no CPT, ATP luminescence, 48 h. Potency, µM (series often up to 46.2 µM), without a hit: at the top dose activity change, negative = growth inhibition, most hits filed as inhibitors. hit rate 15% among 420,000. AID 686978, 2013; also: potency is read from the fitted curve at half-maximal effect; nearly all actives have a fitted effect of over 55% in size
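A cellular qHTS used chicken DT40 cells lacking endogenous Tdp1 but carrying stably transfected human TDP1. Compounds were applied without camptothecin, and cell growth kinetics were judged by ATP-dependent luminescence after ≥48 hr.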
HT1080 IDH1KD tx – HT-1080 IDH1 knockdown cell toxicity (counter line); HT-1080 IDH1 knockdown viability, ATP luminescence, 48 h; AID 686971; Potency, µM (titrated, usually from 46.1 µM), without a hit: top-dose activity, negative = toxicity, actives largely listed as cytotoxic; hit rate 2% among 360,000;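 also: potency is read from the fitted curve at half-maximal effect; 0% = DMSO wells and -100% = cell-free medium wells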
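Assay cells: HT-1080 with IDH1 knockdown, 750 per well, RPMI/5% FBS. Exposure: 48 h at 37 °C following 2 h pre-incubation. Read: CellTiter-Glo luminescence; fitted concentration-response, curve class assigned.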
An asterisk follows results filed as active; ! = not confirmed by another sample; [ ] = remark or other dose. Unless noted, calls follow the shape of the dose curve; as a rule, active = well fitted curve in the direction sought with a large enough effect; inconclusive = small, poorly fitted or top-dose-only effect, or another doubt; inactive = no such curve, though single readings can be large; an effect the other way counts as inactive or inconclusive. Unless noted, % is scaled to controls: 0 for no effect and ±100 for the full control effect.

What do the screens show for `CCN(CC)CCCN(Cc1cc2cc(OC)ccc2[nH]c1=O)C(=O)Nc1ccccc1`?
TDP1 cell CPT: inconclusive; HT1080-NT tox: inconclusive; IL1B secr inh: -4; TDP1 cell noCPT: inconclusive; HT1080 IDH1KD tx: inconclusive

Results for O=C1c2ccccc2C(=O)N1CCOc1ccccc1 ?
TDP1 cell CPT: 0%; HT1080-NT tox: -5%; IL1B secr inh: 4; TDP1 cell noCPT: -12%; HT1080 IDH1KD tx: -1%

What do the screens show for `Cc1ccccc1Oc1nnc(-c2cccs2)c2ccccc12`?
TDP1 cell CPT: inconclusive; HT1080-NT tox: 1%; IL1B secr inh: -12; TDP1 cell noCPT: inconclusive; HT1080 IDH1KD tx: -5%

How did COc1ccc(-c2cc(C(F)(F)F)nc(NCc3ccccc3)n2)cc1 do in these assays?
TDP1 cell CPT: 26µM*; TDP1 cell noCPT: inconclusive

Results for Cc1cc(NC(=O)CCN2CCN(C)CC2)ccc1Br ?
TDP1 cell CPT: 17%; HT1080-NT tox: -11%; IL1B secr inh: -16; TDP1 cell noCPT: 9%; HT1080 IDH1KD tx: -19%

What do the screens show for `C=C(C)CNC(=S)Nc1sc2c(c1C(=O)OCC)CC(C)(C)OC2`?
TDP1 cell CPT: 23µM*; HT1080-NT tox: -4%; IL1B secr inh: 20; TDP1 cell noCPT: 16µM*; HT1080 IDH1KD tx: -5%

How did Clc1ccc(C[n+]2cc(-c3ccccc3)n3c2CCC3)cc1Cl do in these assays?
TDP1 cell CPT: 6.5µM*; HT1080-NT tox: inconclusive; IL1B secr inh: -67*; TDP1 cell noCPT: 3.7µM*; HT1080 IDH1KD tx: inconclusive

What do the screens show for `Cc1cccc(N2C(S)=C(C#N)C(=O)NC2c2cccs2)c1` (centres undefined)?
TDP1 cell CPT: 15µM*; HT1080-NT tox: 7%; IL1B secr inh: -6; TDP1 cell noCPT: 13µM*; HT1080 IDH1KD tx: 1%

What do the screens show for `Cn1c(N/N=C/c2cccs2)nc2c1c(=O)n(Cc1ccccc1)c(=O)n2C`?
TDP1 cell CPT: -16%; HT1080-NT tox: 1%; IL1B secr inh: 19; TDP1 cell noCPT: -27%; HT1080 IDH1KD tx: 1%

How did CCCCCCCCCCCCCCCC(=O)N[C@@H](COP(=O)(O)O)C(=O)O do in these assays?
TDP1 cell CPT: -7%[4.12 µM]; TDP1 cell noCPT: -5%[4.12 µM]

Results for O=C1CCN(Cc2ccc(Br)cc2)CCN1[C@H](CO)c1ccccc1 ?
TDP1 cell CPT: inconclusive; HT1080-NT tox: 9%; IL1B secr inh: -9; TDP1 cell noCPT: 14µM*!; HT1080 IDH1KD tx: 8%

What do the screens show for `O=C(CCNS(=O)(=O)c1ccccc1)Nc1ccccc1`?
TDP1 cell CPT: 5%; HT1080-NT tox: 0%; IL1B secr inh: 10; TDP1 cell noCPT: 12%; HT1080 IDH1KD tx: 0%

Results for COC(=O)Cc1c(C)c2ccc(OCC(=O)N3CCC(C)CC3)c(C)c2oc1=O ?
TDP1 cell CPT: 13µM*; HT1080-NT tox: -4%; IL1B secr inh: inactive; TDP1 cell noCPT: 15µM*; HT1080 IDH1KD tx: 10%

How did Brc1ccc(OCCCCCN2CCOCC2)cc1 do in these assays?
TDP1 cell CPT: 3%; HT1080-NT tox: -15%; IL1B secr inh: -59*; TDP1 cell noCPT: -6%; HT1080 IDH1KD tx: -6%

Results for CN(C(=O)c1cccc(NC(=O)Cc2cccc(NC(=O)C3CCCN(C(=O)C4CCCC4)C3)c2)c1)C1CC1 (centres undefined) ?
TDP1 cell CPT: -24%; HT1080-NT tox: 2%; IL1B secr inh: -8; TDP1 cell noCPT: inconclusive; HT1080 IDH1KD tx: -1%

What do the screens show for `CCOc1ccc2nc(NC(=O)CS(=O)(=O)c3ccc(Cl)cc3)sc2c1`?
TDP1 cell CPT: inconclusive; TDP1 cell noCPT: 16µM*

What do the screens show for `Cn1cnc2c(=O)oc3ccc(S(=O)(=O)N4CCN(c5cccc(Cl)c5)CC4)cc3c21`?
TDP1 cell CPT: -6%; TDP1 cell noCPT: -4%

Results for CC1CCCC(N2CCN(C(=O)c3cccc(F)c3)CC2)C1 (centres undefined) ?
TDP1 cell CPT: -4%; HT1080-NT tox: 23%; IL1B secr inh: 0; TDP1 cell noCPT: -4%; HT1080 IDH1KD tx: 12%

What do the screens show for `COC(=O)[C@H](C)N(Cc1ccc(Cl)c(Cl)c1)S(=O)(=O)CCNC1CCCC1`?
TDP1 cell CPT: inconclusive; HT1080-NT tox: -25%; IL1B secr inh: inconclusive; TDP1 cell noCPT: 21µM*; HT1080 IDH1KD tx: -27%

Results for COc1ccc2ccccc2c1CN1CCOc2ccc(CN3CCN(CCO)CC3)cc2C1 ?
TDP1 cell CPT: 10%[9.04 µM]; TDP1 cell noCPT: inconclusive

What do the screens show for `N#CC1(c2ccc(NC(=O)c3ccccc3F)cc2)CCCC1`?
TDP1 cell CPT: inconclusive; HT1080-NT tox: -7%; IL1B secr inh: -69*; TDP1 cell noCPT: inconclusive; HT1080 IDH1KD tx: -6%

How did O=S1(=O)[C@H]2C[C@H](CO)O[C@@]2(CO)CN1Cc1ccc(-c2ccc(F)cc2)cc1 do in these assays?
TDP1 cell CPT: inconclusive; HT1080-NT tox: -1%; IL1B secr inh: 64; TDP1 cell noCPT: inconclusive; HT1080 IDH1KD tx: -4%

Results for COc1ccc(CNc2ncnc3nc[nH]c23)cc1 ?
TDP1 cell CPT: 14µM*; HT1080-NT tox: 1%; TDP1 cell noCPT: 14µM*!; HT1080 IDH1KD tx: -5%

Results for CN(C)C(=S)NC(=O)C12CC3(C)CC(C)(CC(C)(C3)C1)C2 ?
TDP1 cell CPT: -12%; HT1080-NT tox: 14%; IL1B secr inh: 22; TDP1 cell noCPT: 1.3µM*; HT1080 IDH1KD tx: -1%

How did CCOC(CCn1c(SCC(=O)Nc2cc(C)on2)nc2ccccc2c1=O)OCC do in these assays?
TDP1 cell CPT: inconclusive; HT1080-NT tox: -4%; IL1B secr inh: 5; TDP1 cell noCPT: inconclusive; HT1080 IDH1KD tx: -3%

Results for COCCNC(=O)C[C@@H]1C[C@H]2c3cc(NC(=O)Nc4ccc(F)cc4)ccc3O[C@H]2[C@H](CO)O1 ?
TDP1 cell CPT: inconclusive; HT1080-NT tox: -3%; IL1B secr inh: 3; TDP1 cell noCPT: 8.2µM*; HT1080 IDH1KD tx: 3%

From PubChem
